Consider 13 compounds from PubChem BioAssay (NCI).

Compounds without any hit were thinned out: in the full panel of roughly 83,000, 20% have a hit.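 Treatment: one concentration, 48 hours, 96-well format. Scoring: percent growth, with anything below 10 considered active.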 A number with no mark means an inactive call. Active and inactive are the calls of the source.

Among the test systems are HCT-15 colon; HT29 colon; SNB-75 CNS; SNB-19 CNS; U251 CNS; PC-3 prostate; SK-MEL-5 melanoma; UACC-62 melanoma; LOX IMVI melanoma; SK-MEL-28 melanoma.
Holding throughout (assay): NCI-60 one-dose screen, 48 h (100 = growth as untreated, 0 = no growth, -100 = all killed)
Details in all cases: 10 µM

For `COc1ccc(/C=C2\CCCC3=C2NC(N)=NC3c2ccc(OC)c(OC)c2)cc1OC` (stereo not given), the growth was 35.9% in the assay with HCT-15 colon; 24.2% with HT29 colon; 63.9% in the assay with SNB-75 CNS; 88.7% with SNB-19 CNS; 37.8% with U251 CNS; 61.5% in the assay with PC-3 prostate. Moreover, the growth in the assay with SK-MEL-5 melanoma was 39.7%; in the assay with UACC-62 melanoma, 52.8%; in the assay with LOX IMVI melanoma it was 12.9%; in the assay on SK-MEL-28 melanoma, 65.3%.

With `Nc1nc(Cl)nc2c1ncn2C1O[C@H](CO)[C@@H](O)[C@@H]1F` (stereo not given in full), the growth is 48.1% with HCT-15 colon; 41.2% in the assay on HT29 colon; 37% with SNB-75 CNS; 19% in the assay on SNB-19 CNS; 27% in the assay with U251 CNS; 60.5% in the assay with PC-3 prostate. In addition, the growth in the assay on SK-MEL-5 melanoma was 32.1%; in the assay with UACC-62 melanoma it was -10.3% (active); in the assay with LOX IMVI melanoma, 4.83% (active); with SK-MEL-28 melanoma it was 73.8%.

As for `CCCCCC(=O)O[C@]1(C(C)=O)CCC2C3CCC4=CC(=O)CC[C@]4(C)C3CC[C@@]21C` (stereo not given in full), the growth in the assay with HCT-15 colon is 26.2%; with HT29 colon it was 16.6%; with SNB-75 CNS it was 46.3%; in the assay with SNB-19 CNS, 43.7%; in the assay on U251 CNS, 23.9%; with PC-3 prostate it was 6.12% (active). The growth was -1.8% (active) in the assay with SK-MEL-5 melanoma, 18.5% in the assay on UACC-62 melanoma, 10.4% with LOX IMVI melanoma and 49.4% in the assay on SK-MEL-28 melanoma.

On to `Cc1cc(=O)n2nnc3cc(C(F)(F)F)ccc3n12`, for which the growth in the assay with HCT-15 colon was 101%; in the assay on HT29 colon it was 104%; with SNB-75 CNS, 116%; in the assay with SNB-19 CNS it was 109%; in the assay with U251 CNS, 107%; with PC-3 prostate, 101%. The growth with SK-MEL-5 melanoma is 109%; in the assay with UACC-62 melanoma, 102%; in the assay with LOX IMVI melanoma, 106%; in the assay with SK-MEL-28 melanoma it was 118%.

Regarding `O=S(=O)(Oc1ccc(-c2ccc3sccc3c2)cc1)c1ccc(F)cc1`, the growth with HCT-15 colon is 88.9%; in the assay with HT29 colon, 96%; in the assay on SNB-75 CNS, 120%; in the assay on SNB-19 CNS, 103%; with U251 CNS, 101%; in the assay on PC-3 prostate it was 91%. In addition, the growth with SK-MEL-5 melanoma is 97.6%; in the assay on UACC-62 melanoma it was 80.2%; in the assay on LOX IMVI melanoma, 96.9%; in the assay on SK-MEL-28 melanoma, 103%.

Regarding `CC(CN(C)C)Oc1ccc(OC(C)CN(C)C)c2c1C(=O)c1ccccc1C2=O` (stereo not given), the growth with HCT-15 colon is 88.2%; in the assay with HT29 colon it was 20.8%; with SNB-75 CNS it was 54.9%; in the assay on SNB-19 CNS, 37.2%; with U251 CNS, 30.1%; in the assay with PC-3 prostate, 38.3%. In addition, the growth in the assay on SK-MEL-5 melanoma was 69.1%; in the assay on UACC-62 melanoma, 68%; with LOX IMVI melanoma it was 27.4%; in the assay with SK-MEL-28 melanoma, 96%.

On to `CNS(=O)(=O)Oc1ccc(-c2sc3cc(OS(=O)(=O)NC)ccc3c2C(=O)c2ccc(OCCN3CCCCC3)cc2)cc1`, for which the growth in the assay on HCT-15 colon was 35.2%; in the assay on HT29 colon, 31.1%; with SNB-75 CNS, 69.3%; in the assay on SNB-19 CNS, 82.7%; in the assay on U251 CNS, 66.9%; in the assay on PC-3 prostate, 42.4%. For the same compound, the growth in the assay with SK-MEL-5 melanoma was 49.7%; with UACC-62 melanoma, 74.7%; with LOX IMVI melanoma it was 32.8%; with SK-MEL-28 melanoma, 79.2%.

Take `COc1ccc(-c2cc(-c3ccccc3)nc(SCCCCCCC(=O)NO)n2)cc1`: the growth in the assay with HCT-15 colon was 44.3%; in the assay with HT29 colon, 27%; in the assay on SNB-75 CNS it was 24.8%; with SNB-19 CNS, 60.6%; in the assay on U251 CNS, 51.5%; in the assay with PC-3 prostate, 58.8%. The growth in the assay on SK-MEL-5 melanoma is 13.1%; with UACC-62 melanoma, 24.8%; in the assay with LOX IMVI melanoma, 13.1%; in the assay with SK-MEL-28 melanoma it was 67.9%.

Turning to `O=C(O)c1cn(C2CC2)c2cc(N3CCN(C(=O)c4cc(-c5ccc(Cl)cc5)nc5ccccc45)CC3)c(F)cc2c1=O`, the growth is 90.8% in the assay on HCT-15 colon; 96.1% in the assay with HT29 colon; 77.2% in the assay with SNB-75 CNS; 86% with SNB-19 CNS; 96% with U251 CNS; 70.7% in the assay on PC-3 prostate. Moreover, the growth in the assay with SK-MEL-5 melanoma is 85.4%; in the assay with UACC-62 melanoma it was 66.6%; in the assay with LOX IMVI melanoma, 63.4%; in the assay on SK-MEL-28 melanoma, 96.6%.

Consider `NS(=O)(=O)Oc1ccc(NC(=O)C2CCCCCC2)cc1`, for which the growth was 100% in the assay on HCT-15 colon; 108% in the assay with HT29 colon; 96.1% in the assay with SNB-75 CNS; 101% in the assay with SNB-19 CNS; 100% with U251 CNS; 96.5% in the assay with PC-3 prostate. Besides, the growth with SK-MEL-5 melanoma is 101%; with UACC-62 melanoma, 99.7%; in the assay with LOX IMVI melanoma, 98.8%; with SK-MEL-28 melanoma, 104%.

In the case of `CCOC(=O)Cn1c(=O)c2sc3ncccc3c2n2nnc(-c3ccccc3)c12`, the growth in the assay on HCT-15 colon was 107%; in the assay on HT29 colon, 107%; in the assay on SNB-75 CNS it was 77.2%; in the assay with SNB-19 CNS, 101%; in the assay on U251 CNS, 104%; with PC-3 prostate, 94.8%. Besides, the growth is 104% in the assay with SK-MEL-5 melanoma, 90.5% with UACC-62 melanoma, 97.4% in the assay on LOX IMVI melanoma and 104% with SK-MEL-28 melanoma.

Turning to `COc1cc(-c2ccc(N=Nc3ccc4c(S(=O)(=O)O)ccc(N)c4c3O)c(OC)c2)ccc1N=Nc1ccc2c(S(=O)(=O)O)ccc(N)c2c1O`, the growth is 110% with HCT-15 colon; 105% in the assay on HT29 colon; 70.9% in the assay with SNB-75 CNS; 110% in the assay with SNB-19 CNS; 107% with U251 CNS; 98.7% in the assay on PC-3 prostate. For the same compound, the growth with SK-MEL-5 melanoma is 105%; in the assay on UACC-62 melanoma, 111%; in the assay with LOX IMVI melanoma it was 102%; in the assay with SK-MEL-28 melanoma, 103%.

As to `O=C1/C=C/[C@@H](O)[C@@H]2C[C@@H](O)C[C@H]2/C=C/CCC[C@H](CCc2ccc(C(F)(F)F)cc2)O1`, the growth in the assay with HCT-15 colon was -3.05% (active); in the assay with HT29 colon it was -36.7% (active); in the assay on SNB-75 CNS it was -13.5% (active); with SNB-19 CNS, 17.6%; in the assay with U251 CNS it was 12.1%; in the assay with PC-3 prostate it was 8.76% (active). In addition, the growth in the assay on SK-MEL-5 melanoma was -87.2% (active); in the assay with UACC-62 melanoma, 6.89% (active); with LOX IMVI melanoma, -71.8% (active); in the assay on SK-MEL-28 melanoma, 2.07% (active).
